Values joined by “and” are separate entries in the source; they are usually repeats but may differ in a detail not shown here. Equal entries are not always repeated. Records with an inconclusive call do not appear. Active and inactive are the calls of the source. Unless noted, calls follow the shape of the dose curve; as a rule, active = well fitted curve in the direction sought with a large enough effect; inconclusive = small, poorly fitted or top-dose-only effect, or another doubt; inactive = no such curve, though single readings can be large; an effect the other way counts as inactive or inconclusive.
Legend:
[1] = Validation screen for small molecules that induce genotoxicity in human embryonic kidney (HEK293T) cells expressing luciferase-tagged ELG1 (AID 493106); conditions: luminescence; series mostly up to 46.1 µM; also: potency is read from the fitted curve at half-maximal effect
Procedure, shortened: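 Reporter-gene quantitative HTS in HEK293T cells carrying luciferase-tagged ELG1, whose level climbs under genotoxic stress. Compound exposure lasts 16 hr at 37 °C before luciferase detection.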

[2] = molecular target: ATPase family AAA domain-containing protein 5 (Homo sapiens) (UniProt Q96QE3); assay: Validation screen for small molecules that inhibit ELG1-dependent DNA repair in human embryonic kidney (HEK293T) cells expressing luciferase-tagged ELG1 (AID 493107); conditions: HEK293T ELG1-luciferase level, luminescence, 5-fluorouridine co-treatment, 16 h; series mostly up to 46.1 µM; also: nearly all actives have a fitted effect of over 70% in size; also: potency is read from the fitted curve at half-maximal effect
ATPase family AAA domain-containing protein 5 (Homo sapiens), sequence (Q96QE3 whole entry, looked up, the tested form may be a part): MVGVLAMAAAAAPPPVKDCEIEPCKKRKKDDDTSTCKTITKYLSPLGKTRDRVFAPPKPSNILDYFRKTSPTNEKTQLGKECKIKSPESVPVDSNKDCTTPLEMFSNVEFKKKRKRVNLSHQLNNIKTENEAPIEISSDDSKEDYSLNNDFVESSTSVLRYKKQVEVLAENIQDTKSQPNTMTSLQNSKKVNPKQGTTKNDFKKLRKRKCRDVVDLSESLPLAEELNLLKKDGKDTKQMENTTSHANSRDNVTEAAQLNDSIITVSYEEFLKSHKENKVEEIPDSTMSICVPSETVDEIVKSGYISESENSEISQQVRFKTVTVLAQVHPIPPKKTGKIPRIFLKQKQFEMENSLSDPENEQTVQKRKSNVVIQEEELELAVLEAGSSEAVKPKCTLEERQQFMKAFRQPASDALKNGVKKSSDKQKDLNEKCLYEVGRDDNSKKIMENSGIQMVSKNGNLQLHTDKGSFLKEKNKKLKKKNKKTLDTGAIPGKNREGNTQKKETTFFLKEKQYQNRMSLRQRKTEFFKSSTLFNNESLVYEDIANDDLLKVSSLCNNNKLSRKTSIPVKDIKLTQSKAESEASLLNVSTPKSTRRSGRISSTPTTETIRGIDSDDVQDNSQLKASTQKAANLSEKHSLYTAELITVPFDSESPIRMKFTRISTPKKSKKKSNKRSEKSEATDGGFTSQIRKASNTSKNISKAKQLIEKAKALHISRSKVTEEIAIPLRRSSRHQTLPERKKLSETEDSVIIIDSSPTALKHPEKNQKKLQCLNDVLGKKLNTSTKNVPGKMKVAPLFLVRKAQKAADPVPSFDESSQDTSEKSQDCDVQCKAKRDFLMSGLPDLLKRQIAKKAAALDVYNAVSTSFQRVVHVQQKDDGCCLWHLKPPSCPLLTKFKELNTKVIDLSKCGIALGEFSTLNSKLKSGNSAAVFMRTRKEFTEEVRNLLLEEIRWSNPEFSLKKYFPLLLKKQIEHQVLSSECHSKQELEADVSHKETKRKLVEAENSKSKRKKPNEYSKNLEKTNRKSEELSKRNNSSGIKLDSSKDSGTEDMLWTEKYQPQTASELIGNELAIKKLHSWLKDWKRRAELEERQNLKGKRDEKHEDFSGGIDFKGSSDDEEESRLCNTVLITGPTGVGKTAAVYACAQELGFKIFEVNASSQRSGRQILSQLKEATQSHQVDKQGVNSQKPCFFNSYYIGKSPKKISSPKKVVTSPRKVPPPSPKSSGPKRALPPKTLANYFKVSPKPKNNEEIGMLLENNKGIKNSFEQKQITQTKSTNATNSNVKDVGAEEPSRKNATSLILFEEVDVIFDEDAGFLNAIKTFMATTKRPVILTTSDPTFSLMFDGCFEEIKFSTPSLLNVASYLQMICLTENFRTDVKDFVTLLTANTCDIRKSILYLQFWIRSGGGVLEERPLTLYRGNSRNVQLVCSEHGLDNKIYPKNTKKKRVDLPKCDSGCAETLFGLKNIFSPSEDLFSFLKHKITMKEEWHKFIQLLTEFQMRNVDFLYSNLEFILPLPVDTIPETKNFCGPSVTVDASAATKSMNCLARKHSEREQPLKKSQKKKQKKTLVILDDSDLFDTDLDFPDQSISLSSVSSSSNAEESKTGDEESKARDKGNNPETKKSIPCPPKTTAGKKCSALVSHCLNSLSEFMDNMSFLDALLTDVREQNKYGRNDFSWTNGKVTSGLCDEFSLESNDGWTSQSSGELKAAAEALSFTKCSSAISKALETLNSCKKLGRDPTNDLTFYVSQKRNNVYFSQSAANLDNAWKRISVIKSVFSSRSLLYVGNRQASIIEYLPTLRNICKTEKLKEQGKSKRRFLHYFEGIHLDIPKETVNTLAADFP
Procedure, shortened: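 Quantitative HTS in HEK293T cells carrying luciferase-tagged ELG1, stimulated with 5-fluorouridine alongside compound for 16 hr. Loss of luciferase signal marks inhibition of ELG1 response.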

[3] = molecular target: Thyrotropin-releasing hormone receptor (Homo sapiens) (UniProt P34981); assay: qHTS for Small Molecule Agonists and Allosteric Enhancers of Human TRH Receptor: Validation Screen for Agonists (AID 493127;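 active = calcium activation more than 3 SD above the typical response in the agonist read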;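 also: intracellular calcium rise by fluo-8 fluorescence before TRH EC20 addition; 0% is about no effect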); conditions: TRH receptor agonist cell assay; at 2 µM; stronger effect = higher value
Thyrotropin-releasing hormone receptor (Homo sapiens), sequence (P34981 whole entry, looked up): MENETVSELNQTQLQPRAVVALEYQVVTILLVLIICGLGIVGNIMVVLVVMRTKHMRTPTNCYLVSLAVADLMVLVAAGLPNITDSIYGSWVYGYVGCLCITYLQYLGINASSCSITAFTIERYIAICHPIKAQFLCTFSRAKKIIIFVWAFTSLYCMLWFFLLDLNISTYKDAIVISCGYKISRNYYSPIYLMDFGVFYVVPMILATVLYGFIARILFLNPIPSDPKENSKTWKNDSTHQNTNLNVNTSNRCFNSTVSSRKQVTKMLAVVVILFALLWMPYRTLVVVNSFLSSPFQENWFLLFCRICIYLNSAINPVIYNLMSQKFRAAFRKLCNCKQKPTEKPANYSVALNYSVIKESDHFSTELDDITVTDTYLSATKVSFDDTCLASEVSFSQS
Procedure, shortened: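 Gq-coupled calcium mobilization in TRHR cells after compound addition, monitored kinetically with fluo-8 dye on an FDSS reader.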

[4] = Nrf2 qHTS screen for inhibitors: Validation (AID 493153; active = well fitted inhibition curve with a large enough effect in the main read-out, with a control signal flat, not every such curve was filed as active); conditions: A549 ARE-Fluc reporter, 18-24 h; Potency: luciferase luminescence; viability change: measured here: cytotoxicity max response; luciferase luminescence, at 46.1 µM (top of the series)
Procedure, shortened: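 Dose-response validation uses reporter A549 cells with firefly luciferase under an antioxidant response element. Compounds stay on cells 18-24 h at 37°C, and luminescence indicates Nrf2-driven transcription.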

[5] = qHTS for Inhibitors of Cell Surface uPA Generation: Validation Assay (AID 493164); conditions: mouse cells, plasminogen activation; series mostly up to 38.3 µM;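 also: RAW 264.7 macrophage cells exposed to compound for 18 h; 0% is about no effect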
Procedure, shortened: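 RAW 264.7, 4000 cells/well, o/n plating; cpd 7-pt 1:5 dilution 2.45 nM–38.3 uM final; 18 h, 37 C/5% CO2; ATP-Lite, 5 s luminescence exposure.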

[6] = molecular target: Galactokinase (Homo sapiens) (UniProt P51570); assay: qHTS Validation Assay for Inhibitors of Human Galactokinase (GALK) (AID 493189); conditions: purified human GALK enzyme activity, qHTS 7-point titration; series mostly up to 57.5 µM; also: 0% is about no effect
Procedure, shortened: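 Enzyme activity is inferred from ATP consumption: human GALK phosphorylates galactose (100 uM) using 35 uM ATP for 1 h at room temperature, and luciferase-based Kinase-Glo Plus reports unconsumed ATP.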

[7] = Validation screen for small molecules that induce DNA re-replication in SW480 colon adenocarcinoma cells (AID 504364); conditions: DNA re-replication phenotype (high-content imaging); series mostly up to 46.1 µM; also: 0% is about no effect
Procedure, shortened: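 Cells are treated 48 hr with test compound, stained 40 min with Hoechst at 37 C, and scanned for nuclear fluorescence; compounds inducing re-replication increase nuclei with elevated intensity.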

[8] = molecular target: phosphoglycerate mutase (Leishmania major) (UniProt Q4Q090); assay: qHTS Validation Assay to Find Inhibitors of Phosphoglycerate Mutase (AID 504548); conditions: biochemical enzyme activity; series mostly up to 57.5 µM; also: % is scaled to controls: 0 for no effect and ±100 for the full control effect
phosphoglycerate mutase (Leishmania major), sequence (Q4Q090 1-553): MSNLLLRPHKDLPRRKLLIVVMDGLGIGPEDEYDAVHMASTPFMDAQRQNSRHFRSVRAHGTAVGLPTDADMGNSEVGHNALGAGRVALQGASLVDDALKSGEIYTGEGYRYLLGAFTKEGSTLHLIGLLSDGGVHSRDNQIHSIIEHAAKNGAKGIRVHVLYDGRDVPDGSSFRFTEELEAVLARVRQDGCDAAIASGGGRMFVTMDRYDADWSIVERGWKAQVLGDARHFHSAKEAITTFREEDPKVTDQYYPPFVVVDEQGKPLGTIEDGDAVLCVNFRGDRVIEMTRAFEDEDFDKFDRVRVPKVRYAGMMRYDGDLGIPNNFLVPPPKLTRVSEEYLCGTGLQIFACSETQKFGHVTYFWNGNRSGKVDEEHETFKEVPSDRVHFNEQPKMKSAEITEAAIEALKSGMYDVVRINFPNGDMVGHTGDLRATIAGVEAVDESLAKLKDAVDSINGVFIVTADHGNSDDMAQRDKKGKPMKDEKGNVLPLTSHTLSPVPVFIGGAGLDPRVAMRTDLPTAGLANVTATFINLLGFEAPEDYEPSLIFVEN
Procedure, shortened: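 Luminescent end-point read-out via Kinase-GloPlus after a 10-minute development. Reaction: 1.25nM Leishmania major PGAM with substrate and compound, 45 minutes at room temperature in TEA buffer (pH 7.6) with MgCl2 and Tween-20.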

[9] = molecular target: Ubiquitin carboxyl-terminal hydrolase 1 (Homo sapiens) (UniProt O94782); assay: Inhibitors of USP1/UAF1: Pilot qHTS (AID 504865); conditions: purified USP1/UAF1, Ub-rhodamine cleavage fluorescence; series mostly up to 114 µM; also: nearly all actives have a fitted effect of over 35% in size; also: potency is read from the fitted curve at half-maximal effect
Ubiquitin carboxyl-terminal hydrolase 1 (Homo sapiens), sequence (O94782 whole entry, looked up): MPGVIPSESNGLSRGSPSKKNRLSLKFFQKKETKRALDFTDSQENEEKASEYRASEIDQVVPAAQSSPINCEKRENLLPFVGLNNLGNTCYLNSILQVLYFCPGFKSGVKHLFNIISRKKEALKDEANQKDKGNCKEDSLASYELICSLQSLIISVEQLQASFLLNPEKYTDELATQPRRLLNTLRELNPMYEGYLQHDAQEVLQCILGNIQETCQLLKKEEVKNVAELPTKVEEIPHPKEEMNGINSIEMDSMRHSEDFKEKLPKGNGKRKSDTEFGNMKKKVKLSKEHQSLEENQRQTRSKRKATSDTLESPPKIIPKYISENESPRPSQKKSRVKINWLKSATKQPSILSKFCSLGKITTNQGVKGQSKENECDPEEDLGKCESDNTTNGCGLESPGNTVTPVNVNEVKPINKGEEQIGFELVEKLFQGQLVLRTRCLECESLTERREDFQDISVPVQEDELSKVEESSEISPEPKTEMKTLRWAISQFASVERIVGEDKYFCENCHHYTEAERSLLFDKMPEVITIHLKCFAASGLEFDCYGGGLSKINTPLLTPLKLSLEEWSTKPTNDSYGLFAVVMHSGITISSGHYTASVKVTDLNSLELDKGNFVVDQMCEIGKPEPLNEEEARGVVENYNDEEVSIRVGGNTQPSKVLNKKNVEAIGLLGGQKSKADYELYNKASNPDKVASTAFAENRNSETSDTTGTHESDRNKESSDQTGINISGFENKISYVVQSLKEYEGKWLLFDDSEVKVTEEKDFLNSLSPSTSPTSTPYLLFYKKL
Procedure, shortened: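 Enzyme-free wells gave the negative control, while test wells held 1nM USP1/UAF1 preincubated with compound for 15 min at room temperature. Ub-Rho at 150nM final started the reaction, and fluorescence at 480/540 nm was recorded kinetically.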

[10] = qHTS for Inhibitors of ATXN expression: Validation of Cytotoxic Assay (AID 588349); conditions: cytotoxicity counter-screen for ATXN expression inhibitors, cell viability; series mostly up to 57.1 µM;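 also: cells exposed to compound for 72 hr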; also: potency is read from the fitted curve at half-maximal effect
Procedure, shortened: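 HEK293, compound dose series, 72 hr / 37 degrees C; viability via CellTiter Glo (intracellular ATP).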

[11] = qHTS for Inhibitors of ATXN expression: Validation (AID 588378); conditions: cell-based ATXN2 expression reporter assay, luminescence; series mostly up to 57.1 µM; also: nearly all actives have a fitted effect of over 75% in size; also: potency is read from the fitted curve at half-maximal effect
Procedure, shortened: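 After a 2 h attachment and 24 h compound incubation, HEK293-ATXN2-FFLuc wells are read for fluorescence at 405 nm excitation/525 nm emission as a viability measure, then for Bright-Glo luminescence reflecting ATXN2 expression.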

[12] = molecular target: Peptidyl-prolyl cis-trans isomerase NIMA-interacting 1 (Homo sapiens) (UniProt Q13526); assay: qHTS Validation Assay to Find Inhibitors of Pin1 (AID 504536; active = well fitted inhibition curve with a large enough effect in the polarisation, with a control signal flat, not every such curve was filed as active; the % refers to the polarisation;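 also: 0% = full Pin1 enzyme wells and -100% = no-enzyme wells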); conditions: Pin1 fluorescence polarization peptide binding assay; series mostly up to 57.5 µM
Procedure, shortened: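 Fluorescence polarization competition: compounds (titration) displace HiFluor-488-labeled Pin1-1b peptide from Pin1 (0.3 uM final) in pH 7.5 HEPES buffer with DTT, 10 min at room temperature; %Activity normalized to no-enzyme wells, curves fitted.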

[13] = molecular target: Phosphoglycerate kinase, glycosomal (Trypanosoma brucei brucei) (UniProt P07378); assay: qHTS Validation Assay to Find Inhibitors of Phosphoglycerate Kinase (AID 504547); conditions: enzymatic PGK inhibition, coupled luminescence read-out; series mostly up to 57.5 µM;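 also: control wells lack PGK and mark full inhibition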
Procedure, shortened: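 Inhibition of the enzyme is judged by a Kinase-Glo Plus luminescent signal following a one-hour incubation at room temperature. Because 1,3-BPG is unstable, it is made in situ by GAPDH at 100nM final; no-PGK wells define the baseline.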

[14] = molecular target: Estrogen receptor (Homo sapiens) (UniProt P03372); assay: qHTS assay for small molecule antagonists of estrogen receptor alpha signaling (AID 588513; active = well fitted curve in the direction sought with a large enough effect in the signal ratio, with a control signal flat, not every such curve was filed as active; the % refers to the signal ratio; also: % is scaled to controls: 0 for no effect and ±100 for the full control effect); conditions: ER-alpha-UAS-bla HEK293, beta-lactamase ratio, antagonist mode; series mostly up to 76.9 µM
Estrogen receptor (Homo sapiens), sequence (P03372 whole entry, looked up): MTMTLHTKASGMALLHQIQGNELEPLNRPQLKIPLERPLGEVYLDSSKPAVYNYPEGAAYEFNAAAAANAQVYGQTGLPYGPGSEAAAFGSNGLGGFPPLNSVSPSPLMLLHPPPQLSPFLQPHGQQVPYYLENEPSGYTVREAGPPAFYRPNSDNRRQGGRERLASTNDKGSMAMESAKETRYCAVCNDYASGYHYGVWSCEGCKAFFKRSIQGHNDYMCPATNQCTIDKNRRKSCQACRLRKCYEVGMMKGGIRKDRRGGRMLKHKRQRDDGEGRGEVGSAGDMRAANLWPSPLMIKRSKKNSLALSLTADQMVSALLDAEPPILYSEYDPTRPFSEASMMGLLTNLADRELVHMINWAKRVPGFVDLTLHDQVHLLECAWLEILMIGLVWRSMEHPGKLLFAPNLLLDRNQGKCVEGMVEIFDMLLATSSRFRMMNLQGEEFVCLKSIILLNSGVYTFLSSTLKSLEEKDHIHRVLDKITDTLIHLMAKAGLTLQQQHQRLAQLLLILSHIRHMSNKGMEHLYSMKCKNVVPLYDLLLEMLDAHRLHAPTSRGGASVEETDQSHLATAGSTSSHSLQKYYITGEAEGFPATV
Procedure, shortened: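 Antagonist-mode qHTS in ER-alpha-UAS-bla HEK 293 cells: compound titration, 0.5nM estradiol for 18 h, CCF4 fluorescence, Hill-derived IC50.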

[15] = molecular target: Estrogen receptor (Homo sapiens) (UniProt P03372); assay: qHTS assay for small molecule agonists of estrogen receptor alpha signaling (AID 588514; calls by dose curve;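 also: 0% = vehicle only and 100% = reference agonist; nearly all actives have a fitted effect of over 70% in size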); conditions: ER-alpha-UAS-bla HEK293, beta-lactamase ratio, 18 h; series mostly up to 76.8 µM
Procedure, shortened: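 Reporter-gene assay. […] controls beta-lactamase in HEK 293 GripTite cells; after 18 hrs with compound, CCF4 substrate is added for 2 hrs and fluorescence is read.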

[16] = molecular target: Bile acid receptor (Homo sapiens) (UniProt Q96RI1); assay: qHTS assay for small molecule antagonists of farnesoid X receptor signaling (AID 588526; calls by dose curve; also: % is scaled to controls: 0 for no effect and ±100 for the full control effect); conditions: HEK293T FXR-UAS-bla, beta-lactamase ratio, antagonist mode; series mostly up to 76.7 µM
Procedure, shortened: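 Beta-lactamase reporter antagonist mode: HEK293T FXR-UAS-bla cells, titrated compound, CDCA stimulation, 16 h 37 C, CCF4 dye 2 h RT. Data normalized to CDCA 50 uM and DMSO; Hill-fit IC50.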

[17] = molecular target: Androgen receptor (Homo sapiens) (UniProt P10275); assay: qHTS assay for small molecule agonists of androgen receptor signaling (AID 588515; active = well fitted curve in the direction sought with a large enough effect in the signal ratio, with a control signal flat; the % refers to the signal ratio; also: potency is read from the fitted curve at half-maximal effect); conditions: AR-UAS-bla HEK293, beta-lactamase ratio, agonist 16 h; activation: stronger effect = higher value
Androgen receptor (Homo sapiens), sequence (P10275 whole entry, looked up): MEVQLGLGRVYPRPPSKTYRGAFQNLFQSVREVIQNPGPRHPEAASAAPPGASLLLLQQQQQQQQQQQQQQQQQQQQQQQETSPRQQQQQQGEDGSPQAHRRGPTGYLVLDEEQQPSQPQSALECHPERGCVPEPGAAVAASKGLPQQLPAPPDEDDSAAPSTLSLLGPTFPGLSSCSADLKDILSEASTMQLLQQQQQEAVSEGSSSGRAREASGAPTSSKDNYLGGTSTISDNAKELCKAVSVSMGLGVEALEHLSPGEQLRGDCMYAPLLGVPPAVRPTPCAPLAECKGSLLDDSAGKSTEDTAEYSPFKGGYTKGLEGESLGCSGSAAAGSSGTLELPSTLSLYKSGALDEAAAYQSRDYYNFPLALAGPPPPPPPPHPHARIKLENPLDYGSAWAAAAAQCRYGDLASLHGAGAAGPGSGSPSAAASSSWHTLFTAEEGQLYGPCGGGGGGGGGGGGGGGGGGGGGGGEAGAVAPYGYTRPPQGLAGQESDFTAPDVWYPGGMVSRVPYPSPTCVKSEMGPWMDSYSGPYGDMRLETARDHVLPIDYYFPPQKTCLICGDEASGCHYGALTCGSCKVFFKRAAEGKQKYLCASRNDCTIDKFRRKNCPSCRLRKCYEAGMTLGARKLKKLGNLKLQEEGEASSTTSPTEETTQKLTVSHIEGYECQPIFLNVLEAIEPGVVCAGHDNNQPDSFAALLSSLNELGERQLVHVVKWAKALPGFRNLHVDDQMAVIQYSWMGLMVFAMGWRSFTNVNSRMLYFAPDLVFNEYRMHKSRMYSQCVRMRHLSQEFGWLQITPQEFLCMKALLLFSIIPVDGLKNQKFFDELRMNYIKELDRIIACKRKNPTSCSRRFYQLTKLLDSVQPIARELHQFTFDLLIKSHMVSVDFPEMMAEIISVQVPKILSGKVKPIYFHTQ
Procedure, shortened: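 EC50 and efficacy came from Hill fits of titrations (up to 92 uM) normalized to 30 nM R1881 as 100% and DMSO as 0%. Compound exposure was 16 h at 37 C on AR-UAS-bla HEK293 cells, with a 405/460/530 nm CCF4 fluorescence read.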

[18] = molecular target: Androgen receptor (Homo sapiens) (UniProt P10275); assay: qHTS assay for small molecule antagonists of androgen receptor signaling (AID 588516; active = well fitted curve in the direction sought with a large enough effect in the signal ratio, with a control signal flat, not every such curve was filed as active; the % refers to the signal ratio; also: % is scaled to controls: 0 for no effect and ±100 for the full control effect); conditions: AR-UAS-bla HEK293, beta-lactamase ratio, antagonist mode, 16 h; series mostly up to 76.8 µM
Procedure, shortened: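 Compounds tested in titration against 10 nM R1881 in AR-responsive bla reporter HEK 293 cells; CCF4 fluorescence (460/530 nm) after 16 h exposure gave IC50 and efficacy.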

c1cnc(N2CCN(Cc3ccc4c(c3)OCO4)CC2)nc1
2.39%: viability change [4]
inactive: Potency [1] | Potency [2] | activation [3] -3.31% | Potency [4] | outcome [5] | outcome [6] | outcome [7] | outcome [8] | Potency [9] | Potency [10] | Potency [11]

CN(C)CC[C@@H](c1ccc(Br)cc1)c1ccccn1
1.19%: viability change [4]
inactive: Potency [1] | Potency [2] | Potency [4] | outcome [5] | outcome [6] | outcome [7] | outcome [12] | outcome [13] | outcome [8] | Potency [9] | Potency [10] | Potency [11]

CC(=O)OCC1=C(C(=O)O)N2C(=O)[C@@H](NC(=O)Cc3cccs3)[C@H]2SC1
inactive: Potency [1] | Potency [2] | activation [3] 0.938% | Potency [4] | outcome [5] | outcome [6] | outcome [7] | outcome [8] | Potency [9] | Potency [10] | Potency [11]
0.396%: viability change [4]

COC(=O)C1=C(C)NC(C)=C(C(=O)OCCN(C)Cc2ccccc2)C1c1cccc([N+](=O)[O-])c1 (centres undefined)
inactive: Potency [1] | activation [3] -4.56% | outcome [5] | outcome [6] | outcome [13] | outcome [8]
active: Potency [2] 16.4 µM | Potency [10] 20 µM | Potency [11] 35.5 µM

COC(=O)[C@@H](N)Cc1ccc(O)c(O)c1
inactive: Potency [1] | Potency [2] | activation [3] 1% | Potency [4] | outcome [5] | outcome [6] | outcome [7] | outcome [13] | outcome [8] | Potency [9] | Potency [11]
-11.8%: viability change [4]

CC(=O)[C@]1(O)Cc2c(O)c3c(c(O)c2[C@@H](O[C@H]2C[C@H](N)[C@H](O)[C@H](C)O2)C1)C(=O)c1ccccc1C3=O
inactive: activation [3] 17.9% | Potency [4] | outcome [5] | outcome [6] | outcome [8]
-47.3%: viability change [4]
active: Potency [1] 0.58 µM | Potency [2] 5.8 µM | Potency [9] 50.1 µM and 39.8 µM

C[N+](C)(C)CCCCCCCCCC[N+](C)(C)C
inactive: Potency [1] | Potency [2] | Potency [4] | outcome [5] | outcome [6] | outcome [7] | outcome [12] | outcome [13] | outcome [8] | Potency [9] | Potency [10] | Potency [11]
-2.44%: viability change [4]

COCCc1ccc(OCC(O)CNC(C)C)cc1 (centres undefined)
inactive: Potency [1] | Potency [2] | Potency [4] | outcome [5] | outcome [6] | outcome [7] | outcome [12] | outcome [13] | outcome [8] | Potency [9] | Potency [10] | Potency [11]
-2.79%: viability change [4]

CCn1nc(C(=O)O)c(=O)c2cc3c(cc21)OCO3
-1.17%: viability change [4]
inactive: Potency [1] | Potency [2] | Potency [4] | outcome [5] | outcome [6] | outcome [7] | outcome [12] | outcome [13] | outcome [8] | Potency [9] | Potency [10] | Potency [11]

CC(C)NCC(O)c1cc(O)cc(O)c1 (centres undefined)
7.12%: viability change [4]
inactive: Potency [1] | Potency [2] | Potency [4] | outcome [5] | outcome [6] | outcome [7] | outcome [12] | outcome [8] | Potency [9] | Potency [10] | Potency [11]

O=C1CC2(CCCC2)CC(=O)N1CCCCN1CCN(c2ncccn2)CC1
inactive: Potency [1] | Potency [2] | activation [3] 0.688% | outcome [5] | outcome [6] | outcome [7] | outcome [12] | outcome [13] | outcome [8] | Potency [9] | Potency [10] | Potency [11]

CN(C)CCOC(=O)COc1ccc(Cl)cc1
9.38%: viability change [4]
inactive: Potency [1] | Potency [2] | activation [3] 0.188% | Potency [4] | outcome [5] | outcome [6] | outcome [7] | outcome [12] | outcome [8] | Potency [9] | Potency [10] | Potency [11]

CN=C(NC#N)NCCSCc1nc[nH]c1C
inactive: Potency [1] | Potency [2] | activation [3] 1.12% | outcome [5] | outcome [6] | outcome [7] | outcome [12] | outcome [13] | outcome [8] | Potency [9] | Potency [10] | Potency [11] | outcome [14] | Potency [15] | outcome [16]

COCCCC/C(=N\OCCN)c1ccc(C(F)(F)F)cc1
inactive: Potency [1] | Potency [2] | Potency [4] | outcome [5] | outcome [6] | outcome [7] | outcome [12] | outcome [13] | outcome [8] | Potency [9] | Potency [10]
9.56%: viability change [4]

Fc1ccc(C(c2ccc(F)cc2)N2CCN(C/C=C/c3ccccc3)CC2)cc1
active: Potency [2] 23.1 µM
-8.46%: viability change [4]
inactive: Potency [1] | Potency [4] | outcome [5] | outcome [6] | outcome [12] | outcome [13] | outcome [8]

CCO/C([O-])=N/c1c[n+](N2CCOCC2)no1
7.49%: viability change [4]
inactive: Potency [1] | Potency [2] | activation [3] -0.0625% | Potency [4] | outcome [5] | outcome [6] | outcome [7] | outcome [12] | outcome [8] | Potency [9] | Potency [10] | Potency [11]

Nc1nc(N)c2nc(-c3ccccc3)c(N)nc2n1
inactive: outcome [14]
active: Potency [17] 44.7 µM

COc1cc(Cc2cnc(N)nc2N)cc(OC)c1OC
inactive: outcome [14]

CCCCOCCOCCOCc1cc2c(cc1CCC)OCO2
inactive: activation [17] 19.3% and -3.12% | outcome [18] | outcome [16]

NC(=Nc1ccccc1)Nc1ccccc1
inactive: outcome [16]

Source: PubChem BioAssay (NCATS)
